Eight molecules from PubChem BioAssay (NCI) can be followed below.

Some test systems named below: 786-0 renal; MALME-3M melanoma; MDA-MB-231 breast; SF-268 CNS; SF-295 CNS; UACC-257 melanoma; UACC-62 melanoma; SK-MEL-2 melanoma; EKVX NSCLC; SN12C renal; UO-31 renal; TK-10 renal; CAKI-1 renal; A498 renal; OVCAR-8 ovarian; OVCAR-5 ovarian; IGROV1 ovarian; OVCAR-3 ovarian; HS 578T breast; NCI/ADR-RES ovarian.
Holding throughout (assay): NCI-60 one-dose screen, 48 h (100 = growth as untreated, 0 = no growth, -100 = all killed)
Common to all, as to conditions: 10 µM

The panel holds about 83,000 compounds, 20% with a hit somewhere; the sample as a whole holds those more often.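 Values shown are percent growth following 48 h exposure of cells in 96-well plates to a single concentration of compound; below 10 was considered active.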 Unmarked numbers belong to inactive results. Active and inactive are the calls of the source.

Take `C#C[C@]1(O)CC[C@H]2[C@@H]3CC=C4c5sc(Nc6ccc(N(C)C)cc6)nc5CC[C@]4(C)[C@H]3CC[C@@]21C`: the growth with 786-0 renal is -54.6% (active); in the experiment with MALME-3M melanoma it was -44.7% (active); in the experiment on MDA-MB-231 breast, -10.7% (active); with SF-268 CNS, 11.7%; with SF-295 CNS, -58.7% (active); with UACC-257 melanoma, 45.9%. Besides, the growth in the experiment with UACC-62 melanoma is -2.23% (active); in the experiment with SK-MEL-2 melanoma it was -33.1% (active); in the experiment with EKVX NSCLC it was 24.7%; in the experiment on SN12C renal it was 12.1%; with UO-31 renal, -45% (active); in the experiment on TK-10 renal it was 42.3%. The growth in the experiment with CAKI-1 renal is 2.6% (active); in the experiment with A498 renal it was -42.4% (active); with OVCAR-8 ovarian, 0.0481% (active); with OVCAR-5 ovarian, 21.7%; with IGROV1 ovarian, 9.97% (active); in the experiment with OVCAR-3 ovarian, 2.6% (active). For the same molecule, the growth in the experiment with HS 578T breast was -7.74% (active); with NCI/ADR-RES ovarian, 9.68% (active).
As for `Cc1cc(N=C2NC(=O)S/C2=C\c2ccc(F)cc2)n[nH]1`, the growth with 786-0 renal is 10.3%; with MALME-3M melanoma, -7% (active); in the experiment with MDA-MB-231 breast, 9.79% (active); in the experiment with SF-268 CNS, 29%; with SF-295 CNS, 12.1%; in the experiment with UACC-257 melanoma, 19.6%. For the same molecule, the growth is -19.6% (active) in the experiment on UACC-62 melanoma; 11% in the experiment with SK-MEL-2 melanoma; 15.2% in the experiment on EKVX NSCLC; 22.8% with SN12C renal; 12.1% with UO-31 renal; 32.7% in the experiment on TK-10 renal. The growth with CAKI-1 renal was 21.2%; with A498 renal, 64%; in the experiment with OVCAR-8 ovarian it was 12.2%; in the experiment with OVCAR-5 ovarian, 31%; in the experiment on IGROV1 ovarian, 25.3%; in the experiment on OVCAR-3 ovarian it was 20.2%. In addition, the growth was 10% in the experiment on HS 578T breast and 9.56% (active) with NCI/ADR-RES ovarian.
`C#CCOc1cc(N(CC)CC)ccc1C(C(=O)NC(C)(C)C)N(C(=O)C1CCc2cc(F)ccc2O1)c1ccc(F)cc1F` (stereo not given): the growth is 53.9% in the experiment on 786-0 renal; 62.1% with MALME-3M melanoma; 55.4% in the experiment with MDA-MB-231 breast; 50.6% in the experiment on SF-268 CNS; 33.2% in the experiment on SF-295 CNS; 29.6% with UACC-257 melanoma. Also, the growth with UACC-62 melanoma was 29.1%; with SK-MEL-2 melanoma it was -30.4% (active); with EKVX NSCLC it was 47.6%; with SN12C renal it was 47.1%; in the experiment on UO-31 renal, 27.7%; in the experiment with TK-10 renal, 61.3%. Moreover, the growth in the experiment on CAKI-1 renal was 29.8%; in the experiment on A498 renal it was 68.9%; with OVCAR-8 ovarian, 43.9%; with OVCAR-5 ovarian it was 64%; in the experiment with IGROV1 ovarian, 60.3%; with OVCAR-3 ovarian, 33.4%. Also, the growth was 70.6% in the experiment on HS 578T breast and 53.1% with NCI/ADR-RES ovarian.
With `Cn1cc(-c2cc3nc(-c4c[nH]c5ccccc45)cc(N)n3n2)c2cc(Cl)ccc21`, the growth was -85.7% (active) in the experiment with 786-0 renal; -90.8% (active) in the experiment on MALME-3M melanoma; -69.4% (active) in the experiment with MDA-MB-231 breast; -44.6% (active) in the experiment on SF-268 CNS; -90.9% (active) with SF-295 CNS; -90.4% (active) in the experiment on UACC-257 melanoma. The growth was -85.8% (active) in the experiment on UACC-62 melanoma; -95.8% (active) with SK-MEL-2 melanoma; -90% (active) in the experiment with EKVX NSCLC; -85.7% (active) in the experiment on SN12C renal; -97.7% (active) with UO-31 renal; -91.8% (active) with TK-10 renal. For the same molecule, the growth in the experiment with CAKI-1 renal is -98.7% (active); with A498 renal, -82.9% (active); in the experiment on OVCAR-8 ovarian it was -86.1% (active); in the experiment with OVCAR-5 ovarian, -86.4% (active); in the experiment on IGROV1 ovarian, -64.5% (active); in the experiment on OVCAR-3 ovarian, -80% (active). Also, the growth in the experiment on HS 578T breast is -22.2% (active); in the experiment on NCI/ADR-RES ovarian, -48.5% (active).
Take `COc1ccc(C2OC[C@@]3(C)C4CC[C@]5(C)C(CC=C6C7CC(C)(C)CC[C@]7(C(=O)O)CC[C@]65C)[C@@]4(C)C[C@@H](O)[C@@H]3O2)cc1` (stereo not given in full): the growth in the experiment with 786-0 renal is 94.8%; in the experiment with MALME-3M melanoma, 99.3%; in the experiment on MDA-MB-231 breast, 110%; in the experiment on SF-268 CNS, 88.8%; with SF-295 CNS, 94.3%; in the experiment with UACC-257 melanoma, 96.3%. The growth in the experiment on UACC-62 melanoma is 85.3%; in the experiment with SK-MEL-2 melanoma it was 102%; with EKVX NSCLC, 52.9%; in the experiment on SN12C renal, 82%; in the experiment on UO-31 renal it was 57.9%; with TK-10 renal, 76%. Also, the growth in the experiment on CAKI-1 renal was 73.5%; in the experiment with A498 renal, 102%; in the experiment with OVCAR-8 ovarian, 73.2%; in the experiment on OVCAR-5 ovarian it was 108%; in the experiment with IGROV1 ovarian, 101%; in the experiment on OVCAR-3 ovarian it was 74.1%. The growth with HS 578T breast was 85.3%; in the experiment with NCI/ADR-RES ovarian it was 87.1%.
In the case of `COc1cc(Nc2nc(O)c(/C=C3\C=Nc4ccccc43)s2)cc(OC)c1OC`, the growth in the experiment on 786-0 renal is -73.1% (active); in the experiment on MALME-3M melanoma it was -30.1% (active); in the experiment with MDA-MB-231 breast, -40.7% (active); with SF-268 CNS, -38.2% (active); in the experiment with SF-295 CNS, -73.4% (active); in the experiment on UACC-257 melanoma, 4.51% (active). Moreover, the growth is -65.9% (active) in the experiment on UACC-62 melanoma; -70.6% (active) in the experiment with SK-MEL-2 melanoma; -41.8% (active) with EKVX NSCLC; -88% (active) in the experiment with SN12C renal; -48.9% (active) in the experiment with UO-31 renal; -35% (active) in the experiment on TK-10 renal. The growth with CAKI-1 renal is -69.3% (active); in the experiment with A498 renal, -76.1% (active); with OVCAR-8 ovarian it was -49.8% (active); in the experiment with OVCAR-5 ovarian, -52.5% (active); in the experiment with IGROV1 ovarian it was -40.2% (active); in the experiment on OVCAR-3 ovarian, -77% (active). For the same molecule, the growth was -20.2% (active) in the experiment on HS 578T breast and 11.4% in the experiment on NCI/ADR-RES ovarian.
For the molecule `COC(=O)CNC(=O)COc1c(OC)c(OC)cc2oc(-c3cccc(C(=O)Nc4ccc(Cl)cc4)c3)cc(=O)c12`, the growth was -24.3% (active) in the experiment on 786-0 renal; -26.1% (active) in the experiment on MALME-3M melanoma; -1.24% (active) with MDA-MB-231 breast; 21.9% in the experiment with SF-268 CNS; 21.4% in the experiment on SF-295 CNS; 58.7% in the experiment with UACC-257 melanoma. The growth is 12.7% with UACC-62 melanoma; 12.7% with SK-MEL-2 melanoma; 64.1% in the experiment on EKVX NSCLC; 41% in the experiment on SN12C renal; 66.5% with UO-31 renal; 130% in the experiment on TK-10 renal. Moreover, the growth with CAKI-1 renal was 55.8%; in the experiment with A498 renal, 119%; in the experiment with OVCAR-8 ovarian it was -69% (active); in the experiment with OVCAR-5 ovarian, 90.7%; in the experiment on IGROV1 ovarian, 58.4%; in the experiment on OVCAR-3 ovarian, 55.6%. Further, the figures for the growth in the experiment on HS 578T breast and in the experiment with NCI/ADR-RES ovarian were -3.95% (active) and 47.5%, respectively.
In the case of `COc1ccc(C2c3sc4ccc(C)cc4c3Oc3nc(N)nc(N)c32)cc1` (stereo not given), the growth in the experiment with 786-0 renal is 102%; in the experiment with MALME-3M melanoma, 85.3%; in the experiment on MDA-MB-231 breast, 89.3%; in the experiment with SF-268 CNS it was 88.6%; in the experiment with SF-295 CNS it was 102%; with UACC-257 melanoma, 94.9%. Further, the growth in the experiment on UACC-62 melanoma is 63.4%; with SK-MEL-2 melanoma it was 96%; in the experiment with EKVX NSCLC it was 76.4%; with SN12C renal, 91.4%; with UO-31 renal it was 60.5%; in the experiment with TK-10 renal it was 125%. The growth with CAKI-1 renal was 63.3%; with A498 renal it was 113%; with OVCAR-8 ovarian, 87%; with OVCAR-5 ovarian, 96.2%; in the experiment on IGROV1 ovarian, 79.1%; in the experiment on OVCAR-3 ovarian, 96.8%. For the same molecule, the growth is 78.8% in the experiment with HS 578T breast and 85.1% with NCI/ADR-RES ovarian.
